# PubChem BioAssay (NCATS)
# Records with an inconclusive call do not appear. Calls of active or inactive are those of the source. Calls come from the whole dose curve; as a rule, active = well fitted inhibition curve with a large enough effect; inconclusive = small, poorly fitted or top-dose-only effect; inactive = flat fitted curve, though single readings scatter.
# Test: Drug repurposing screens with cells derived from glioblastoma tumor samples (AID 1345199); note: nearly all actives have a fitted effect of over 40% in size
# Conditions: GBM patient neurospheres viability, ATP luminescence, 48 h; tumour line A
# Summary of the method: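 Four patient lines of CD133+ GBM neurospheres were screened at several concentrations; hits were retested in those lines plus three slower-growing GBM lines, using 48-hour treatment and ATP-based viability.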
# Potency is the fitted concentration of half-maximal effect.
row,SMILES,Potency
1,C=C(NC(=O)C(=C)NC(=O)c1csc(C2=N[C@@H]3c4csc(n4)[C@H]4NC(=O)c5csc(n5)[C@H]([C@](C)(O)[C@@H](C)O)NC(=O)[C@H]5CSC(=N5)C(=CC)NC(=O)C([C@@H](C)O)NC(=O)c5csc(n5)[C@]3(CC2)NC(=O)[C@H](C)NC(=O)C(=C)NC(=O)[C@H](C)NC(=O)C([C@@H](C)CC)NC2C=Cc3c([C@H](C)O)cc(nc3C2O)C(=O)O[C@@H]4C)n1)C(N)=O (stereo not given in full),11.2 µM (active)
2,COC(=O)C1=C(C#N)NC(C)=C(C(=O)OC(C)C)C1c1cccc([N+](=O)[O-])c1 (stereo not given),14.1 µM (active)
3,CCOC(=O)C1=C(C)NC(C)=C(C(=O)OCC)C1c1ccccc1C=CC(=O)OC(C)(C)C,2.24 µM (active)
4,COC(=O)[C@H]1[C@H]2C[C@@H]3c4[nH]c5ccccc5c4CCN3C[C@H]2C[C@@H](OC(=O)c2cc(OC)c(OC)c(OC)c2)[C@@H]1OC,12.6 µM (active)
5,COc1ccc(C[C@@H](C)NC[C@H](O)c2ccc(O)c(NC=O)c2)cc1,12.6 µM (active)
